For five compounds, AC50 and outcome results are on record in PubChem BioAssay (EPA / NIEHS).

Activity calls are given as the source filed them. The calls were made as follows: active = hit-call score of the fitted dose curve at least 0.9, where 1 is the maximum; inactive = score below 0.9.

Common to all, as to settings: mRNA level, 48 h; actives raise or lower the signal
Read-out in one assay: CYP4A11 (gene 1579)
The experiment in a line: LTEA_HepaRG_CYP4A11: Life Technologies and Expression Analysis (LTEA) Assay for CYP4A11 using HepaRG (AID 2283486). The essentials:
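Human hepatic HepaRG cultures receive duplicate 48 h exposures across a concentration-response series topping at 100 uM. Expression changes in CYP4A11 are measured by qRT-PCR relative to DMSO controls.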

Read-out in assay [1]: Cytochrome P450 3A4 (Homo sapiens) (UniProt P08684)
Kind of assay: LTEA_HepaRG_CYP3A4: Life Technologies and Expression Analysis (LTEA) Assay for CYP3A4 using HepaRG (AID 2283487). The essentials:
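Differentiated HepaRG cells, plated 48 h, then dosed 48 h in serum-free induction medium with 0.5% DMSO, 8 half-log concentrations up to 100 uM, duplicate. CYP3A4 mRNA by qRT-PCR, normalized to ACTB/GAPDH/POLR2A; bidirectional fit versus DMSO.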

Read-out in assay [2]: Pro-epidermal growth factor (Homo sapiens) (UniProt P01133)
Kind of assay: LTEA_HepaRG_EGF: Life Technologies and Expression Analysis (LTEA) Assay for Epidermal growth factor (EGF) using HepaRG (AID 2283489). The essentials: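 Concentration-response mRNA assay: HepaRG cells dosed 48 h (max 100 uM, 0.5% DMSO), EGF measured by qRT-PCR and normalized to ACTB/GAPDH/POLR2A.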

Read-out in assay [3]: Early growth response protein 1 (EGR1) transcription factor, EGR1 (gene 1958)
Kind of assay: LTEA_HepaRG_EGR1: Life Technologies and Expression Analysis (LTEA) Assay for Early growth response protein 1 (EGR1) transcription factor using HepaRG (AID 2283490). The essentials: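 Read-out is EGR1 mRNA level by qRT-PCR, normalized to three housekeeping genes and analysed for gain or loss of signal against 0.5% DMSO. Source cells: human HepaRG, treated 48 h at up to 100 uM in half-log dilutions.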

Read-out in assay [4]: Ezrin (EZR), EZR (gene 7430)
Kind of assay: LTEA_HepaRG_EZR: Life Technologies and Expression Analysis (LTEA) Assay for Ezrin (EZR) using HepaRG (AID 2283491). The essentials:
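EZR transcript levels came from Fluidigm qRT-PCR and were normalized to three housekeeping genes after 48 h chemical exposure of HepaRG cells. Dosing used an 8-point half-log series with a 100 uM top concentration in 0.5% DMSO, tested in duplicate; both directions were fitted versus vehicle.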

Read-out in assay [5]: Cytochrome P450 3A7 (Homo sapiens) (UniProt P24462)
The experiment in a line: LTEA_HepaRG_CYP3A7: Life Technologies and Expression Analysis (LTEA) Assay for CYP3A7 using HepaRG (AID 2283492). The essentials: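 qRT-PCR of CYP3A7 in HepaRG lysates after 48 h treatment; concentration-response (8 points, max 100 uM) analysed bidirectionally relative to 0.5% DMSO controls.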

Read-out in a further assay: CYP3A5 (gene 1577)
The experiment in a line: LTEA_HepaRG_CYP3A5: Life Technologies and Expression Analysis (LTEA) Assay for CYP3A5 using HepaRG (AID 2283493). Put shortly:
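Differentiated HepaRG cells in serum-free induction medium were dosed 48 h with test chemicals (8-point half-log series, top 100 uM, 0.5% DMSO, duplicate). CYP3A5 mRNA measured by qRT-PCR, normalized to ACTB, GAPDH, POLR2A; bidirectional fit versus DMSO.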

Read-out in assay [6]: Fatty Acid-Binding Protein 1 (FABP1), FABP1 (gene 2168)
The experiment in a line: LTEA_HepaRG_FABP1: Life Technologies and Expression Analysis (LTEA) Assay for Fatty Acid-Binding Protein 1 (FABP1) using HepaRG (AID 2283494). The essentials: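 HepaRG, 48 h post-plating switched to serum-free induction medium, then dosed 48 h (duplicate, 8 pts, ≤100 uM, 0.5% DMSO). RNA → Fluidigm TaqMan qRT-PCR, FABP1 normed to ACTB/GAPDH/POLR2A. Bidirectional curve fit vs DMSO.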

Read-out in assay [7]: Cytochrome P450 4A22 (Homo sapiens) (UniProt Q5TCH4)
The experiment in a line: LTEA_HepaRG_CYP4A22: Life Technologies and Expression Analysis (LTEA) Assay for Cytochrome P450 4A22 (CYP4A22) using HepaRG (AID 2283495). The essentials:
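Concentration-response (8 points, max 100 uM, 0.5% DMSO) in human HepaRG liver cells after 48 h exposure. CYP4A22 mRNA by TaqMan qRT-PCR with housekeeping-gene normalization.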

Read-out in assay [8]: Cytochrome P450 7A1 (Homo sapiens) (UniProt P22680)
Kind of assay: LTEA_HepaRG_CYP7A1: Life Technologies and Expression Analysis (LTEA) Assay for Cytochrome P450 7A1 (CYP7A1) using HepaRG (AID 2283496). The essentials:
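Gene expression endpoint in human HepaRG liver cells treated for 48 h with test chemicals (up to 100 uM, 0.5% DMSO). Values come from bidirectional concentration-response fitting versus DMSO.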

Read-out in assay [9]: Glutathione S-Transferase (GSTA2), GSTA2 (gene 2939)
Kind of assay: LTEA_HepaRG_GSTA2: Life Technologies and Expression Analysis (LTEA) Assay for Glutathione S-Transferase (GSTA2) using HepaRG (AID 2283497). The essentials: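 HepaRG, 48 h dosing, 8-pt half-log CRC from 100 uM, 0.5% DMSO vehicle, n=2; RNA → Fluidigm TaqMan qRT-PCR; GSTA2 vs ACTB/GAPDH/POLR2A; gain/loss fit vs DMSO.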

Read-out in assay [10]: growth arrest and DNA damage 45 (GADD45G), GADD45G (gene 10912)
The experiment in a line: LTEA_HepaRG_GADD45G: Life Technologies and Expression Analysis (LTEA) Assay for growth arrest and DNA damage 45 (GADD45G) using HepaRG (AID 2283499). Put shortly:
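Concentration-response in HepaRG: 48 h dosing, 0.5% DMSO, highest level 100 uM. GADD45G expression by qRT-PCR, normalised to endogenous controls; bidirectional fit to DMSO.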

Read-out in assay [11]: Glutamate-cysteine ligase regulatory (GCLM), GCLM (gene 2730)
Kind of assay: LTEA_HepaRG_GCLM: Life Technologies and Expression Analysis (LTEA) Assay for Glutamate-cysteine ligase regulatory (GCLM) using HepaRG (AID 2283500). Put shortly: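 Differentiated human HepaRG cells exposed 48 h in serum-free induction medium to 8-point half-log concentrations (top 100 uM, 0.5% DMSO), in duplicate. GCLM mRNA quantified by qRT-PCR, normalized to ACTB, GAPDH, POLR2A; bidirectional fitting versus DMSO.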

Read-out in assay [12]: Heat shock 70 kDa protein 1 (HSPA1A), gene 3303
Kind of assay: LTEA_HepaRG_HSPA1A: Life Technologies and Expression Analysis (LTEA) Assay for Heat shock 70 kDa protein 1 (HSPA1A) using HepaRG (AID 2283502). The essentials:
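Differentiated human HepaRG cells in serum-free induction medium were exposed in duplicate for 48 h to eight concentrations (top 100 uM, half-log steps, 0.5% DMSO). HSPA1A mRNA was quantified by qRT-PCR, normalized to ACTB, GAPDH and POLR2A, and fitted bidirectionally against DMSO.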

Read-out in assay [13]: Hypoxia-inducible factor 1-alpha (Homo sapiens) (UniProt Q16665)
Kind of assay: LTEA_HepaRG_HIF1A: Life Technologies and Expression Analysis (LTEA) Assay for Hypoxia-inducible factor 1 (HIF1A) Trancription factor using HepaRG (AID 2283503).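 Also: HIF1A transcript by TaqMan qRT-PCR normalized to ACTB GAPDH and POLR2A.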 Put shortly: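 HepaRG, 48 h exposure, 8-pt half-log series from 100 uM, 0.5% DMSO vehicle, duplicates. Readout: HIF1A transcript by qRT-PCR (Fluidigm array), housekeeping-normalised. Bidirectional curve fit vs DMSO baseline.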

Read-out in assay [14]: 3-Hydroxy-3-Methylglutaryl-CoA Synthase 2 (HMGCS2), HMGCS2 (gene 3158)
Kind of assay: LTEA_HepaRG_HMGCS2: Life Technologies and Expression Analysis (LTEA) Assay for 3-Hydroxy-3-Methylglutaryl-CoA Synthase 2 (HMGCS2) using HepaRG (AID 2283504). The essentials: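 This steatosis marker was read as HMGCS2 mRNA change in HepaRG cells treated 48 h with up to 100 uM chemical. Normalisation used housekeeping genes; activity in either direction was fitted relative to 0.5% DMSO vehicle.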

Read-out in a further assay: HGF (gene 3082)
The experiment in a line: LTEA_HepaRG_HGF: Life Technologies and Expression Analysis (LTEA) Assay for Hepatocyte Growth Facto (HGF) using HepaRG (AID 2283505). Put shortly: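 Using HepaRG monolayers kept in 0.5% DMSO, chemicals were tested in duplicate over eight half-log concentrations from 100 uM for 48 h. Endpoint: HGF mRNA change relative to DMSO, normalized to ACTB/GAPDH/POLR2A.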

Read-out in assay [15]: DNA damage-inducible transcript 3 (DDIT3), DDIT3 (gene 1649)
Kind of assay: LTEA_HepaRG_DDIT3: Life Technologies and Expression Analysis (LTEA) Assay for DNA damage-inducible transcript 3 (DDIT3) using HepaRG (AID 2283488). Put shortly: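 Differentiated human HepaRG cells in serum-free induction medium were exposed in duplicate for 48 h to 8 concentrations (top 100 uM, half-log steps, 0.5% DMSO). DDIT3 mRNA measured by TaqMan qRT-PCR, normalized to ACTB/GAPDH/POLR2A; bidirectional fit versus DMSO.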

Read-out in assay [16]: Glutathione S-transferase M3 (GSTM3), GSTM3 (gene 2947)
Kind of assay: LTEA_HepaRG_GSTM3: Life Technologies and Expression Analysis (LTEA) Assay for Glutathione S-transferase M3 (GSTM3) using HepaRG (AID 2283501). Put shortly: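 Expression of GSTM3 is determined by qRT-PCR in human liver HepaRG cells treated 48 h with an 8-point half-log range from 100 uM in 0.5% DMSO.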

Cytochrome P450 3A4 (Homo sapiens), sequence (P08684 whole entry, looked up): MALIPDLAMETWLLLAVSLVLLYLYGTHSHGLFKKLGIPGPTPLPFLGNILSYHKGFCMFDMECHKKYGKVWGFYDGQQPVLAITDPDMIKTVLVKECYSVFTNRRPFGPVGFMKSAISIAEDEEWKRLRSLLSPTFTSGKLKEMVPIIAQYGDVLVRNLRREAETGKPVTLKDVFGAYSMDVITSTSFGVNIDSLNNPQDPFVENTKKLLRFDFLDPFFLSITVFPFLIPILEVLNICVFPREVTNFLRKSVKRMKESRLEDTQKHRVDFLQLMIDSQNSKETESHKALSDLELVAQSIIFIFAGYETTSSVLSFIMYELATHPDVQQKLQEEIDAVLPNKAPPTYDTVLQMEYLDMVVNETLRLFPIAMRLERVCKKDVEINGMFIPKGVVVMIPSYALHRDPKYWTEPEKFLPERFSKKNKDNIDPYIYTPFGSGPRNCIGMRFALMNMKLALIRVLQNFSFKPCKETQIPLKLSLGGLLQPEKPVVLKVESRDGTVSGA
Hypoxia-inducible factor 1-alpha (Homo sapiens), sequence (Q16665 whole entry, looked up): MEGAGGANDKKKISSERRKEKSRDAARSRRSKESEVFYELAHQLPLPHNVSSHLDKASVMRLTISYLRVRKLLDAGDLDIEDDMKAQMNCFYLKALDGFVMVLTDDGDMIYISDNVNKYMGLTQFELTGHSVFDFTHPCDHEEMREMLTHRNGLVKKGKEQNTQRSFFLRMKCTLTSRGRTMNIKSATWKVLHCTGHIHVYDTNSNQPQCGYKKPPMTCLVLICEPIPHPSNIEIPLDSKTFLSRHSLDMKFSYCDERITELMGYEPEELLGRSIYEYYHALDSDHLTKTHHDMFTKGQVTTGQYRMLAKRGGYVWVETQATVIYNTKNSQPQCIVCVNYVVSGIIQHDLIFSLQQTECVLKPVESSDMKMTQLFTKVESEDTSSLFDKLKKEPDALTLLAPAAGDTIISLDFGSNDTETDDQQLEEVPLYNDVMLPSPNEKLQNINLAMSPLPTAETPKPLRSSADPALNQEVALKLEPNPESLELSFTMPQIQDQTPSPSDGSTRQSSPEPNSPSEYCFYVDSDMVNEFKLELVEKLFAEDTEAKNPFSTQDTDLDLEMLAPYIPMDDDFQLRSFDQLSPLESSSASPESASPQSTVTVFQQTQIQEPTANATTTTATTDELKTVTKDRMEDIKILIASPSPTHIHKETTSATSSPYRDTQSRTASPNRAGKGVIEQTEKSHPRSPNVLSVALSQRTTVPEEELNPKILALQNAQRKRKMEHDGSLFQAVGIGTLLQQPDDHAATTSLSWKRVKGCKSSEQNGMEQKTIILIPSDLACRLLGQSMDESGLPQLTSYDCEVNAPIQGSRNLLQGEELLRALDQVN
Cytochrome P450 3A7 (Homo sapiens), sequence (P24462 whole entry, looked up): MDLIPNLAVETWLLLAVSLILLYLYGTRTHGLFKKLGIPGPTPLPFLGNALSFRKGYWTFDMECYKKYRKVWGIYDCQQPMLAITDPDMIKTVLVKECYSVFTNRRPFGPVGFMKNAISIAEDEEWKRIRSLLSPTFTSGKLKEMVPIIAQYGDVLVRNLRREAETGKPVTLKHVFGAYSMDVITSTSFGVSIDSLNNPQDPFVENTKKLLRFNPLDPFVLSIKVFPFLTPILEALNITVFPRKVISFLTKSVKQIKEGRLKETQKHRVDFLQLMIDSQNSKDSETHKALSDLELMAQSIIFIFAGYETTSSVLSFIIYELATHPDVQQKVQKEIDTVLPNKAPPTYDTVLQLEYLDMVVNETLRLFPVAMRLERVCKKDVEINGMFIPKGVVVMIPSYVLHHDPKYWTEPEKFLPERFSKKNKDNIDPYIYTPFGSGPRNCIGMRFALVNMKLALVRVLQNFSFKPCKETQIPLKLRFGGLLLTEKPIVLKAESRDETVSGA

As a reminder, the AC50 is the midpoint of the concentration-response curve, whichever way the signal moves. Consider `CC(C)(O)C(=O)Nc1ccc([N+](=O)[O-])c(C(F)(F)F)c1`, for which the half-maximal activity concentration (AC50) in the assay with CYP4A11 (gene 1579) is 42 µM (active); in assay [2], 0.0411 µM (active); in [3], 0.0388 µM (active); in [6] it was 25 µM (active); in [14], 44.8 µM (active); with HGF (gene 3082), 0.0291 µM (active). The outcome (in assay [1]; in [4]; in assay [5]; with CYP3A5 (gene 1577); in assay [7]; in [8]) was inactive. Besides, the compound was classed as inactive in assay [9], in assay [10], in [11], in [12] and in [13].

As for `Clc1ccc(C(Cl)(Cl)Cl)cc1`, the result (with CYP4A11 (gene 1579); in [1]; in assay [15]; in [2]; in assay [3]; in [4]) was inactive. Besides, the compound was classed as inactive (in [5]; in the assay with CYP3A5 (gene 1577); in assay [6]; in assay [7]; in assay [8]; in assay [9]). Further, the result (in [11]; in assay [16]; in assay [12]; in [13]; in assay [14]; with HGF (gene 3082)) was inactive.

Take `Oc1ccc(C(c2ccc(O)cc2)(C(F)(F)F)C(F)(F)F)cc1`: the AC50 in the assay with CYP4A11 (gene 1579) was 76.6 µM (active); in assay [1], 81.7 µM (active); in assay [15], 79.3 µM (active); in [2], 80.1 µM (active); in assay [3], 81.5 µM (active); with CYP3A5 (gene 1577), 80.2 µM (active). Besides, the AC50 is 92.5 µM (active) in assay [6]; 89.6 µM (active) in assay [8]; 79.5 µM (active) in assay [9]; 72.8 µM (active) in assay [12]; 83.5 µM (active) in assay [13]; 79.4 µM (active) in [14]. Further, the result (in [4]; in assay [5]; in assay [7]; in [11]; with HGF (gene 3082)) was inactive.

Take `O=S(=O)(O)C(F)(F)C(F)(F)C(F)(F)C(F)(F)F`: the call (with CYP4A11 (gene 1579); in [1]; in assay [15]; in assay [2]; in assay [3]; in [4]) was inactive. For the same compound, the compound was classed as inactive (in assay [5]; with CYP3A5 (gene 1577); in assay [6]; in assay [7]; in assay [8]; in assay [9]). The result (in [11]; in [16]; in [12]; in [13]; in [14]; with HGF (gene 3082)) was inactive.

Regarding `C[C@]12CCC(=O)C=C1CC[C@@H]1[C@@H]2CC[C@@]2(C)[C@H]1CC[C@]2(C)O`, the AC50 was 73.6 µM (active) with CYP4A11 (gene 1579); 80 µM (active) in assay [15]; 69.8 µM (active) in [7]; 1.9 µM (active) in assay [8]; 69 µM (active) in assay [14]. Further, the outcome (in [1]; in assay [2]; in assay [3]; in assay [4]; in [5]; with CYP3A5 (gene 1577)) was inactive. For the same compound, the compound was classed as inactive (in [6]; in [9]; in [11]; in assay [12]; in assay [13]; with HGF (gene 3082)).
